GPR151 activ: activators of human GPR151 | PathHunter beta-arrestin GPR151 cells, luminescence | activation, % at 11.2 µM | hit rate 1% among 650,000 | AID 1508602; in the data active means activation above about 4.9%
MITF inh: human MITF inhibition, primary screen; AID 1259374; O75030; inhibition, % at 2.6 µM; hit rate 0.91% among 650,000; AlphaScreen MITF homodimerization, bead proximity signal; in the data active means inhibition above about 50%
Target sequence (O75030 whole entry, looked up): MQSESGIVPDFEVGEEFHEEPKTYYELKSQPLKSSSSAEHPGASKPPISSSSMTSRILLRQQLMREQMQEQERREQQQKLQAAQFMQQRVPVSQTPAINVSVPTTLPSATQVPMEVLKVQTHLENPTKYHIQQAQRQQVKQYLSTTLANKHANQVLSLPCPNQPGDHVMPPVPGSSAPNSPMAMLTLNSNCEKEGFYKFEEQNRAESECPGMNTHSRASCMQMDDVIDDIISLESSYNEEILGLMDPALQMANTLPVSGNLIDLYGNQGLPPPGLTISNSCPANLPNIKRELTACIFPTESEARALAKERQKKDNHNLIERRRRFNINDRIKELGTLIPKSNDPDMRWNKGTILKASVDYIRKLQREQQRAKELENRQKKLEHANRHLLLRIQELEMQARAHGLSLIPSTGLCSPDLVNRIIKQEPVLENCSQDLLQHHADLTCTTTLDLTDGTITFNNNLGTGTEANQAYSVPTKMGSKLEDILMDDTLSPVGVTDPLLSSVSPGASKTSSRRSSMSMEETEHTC
FBW7 act: human FBW7 E3 ligase activation, primary screen | hit rate 0.13% among 650,000 | Q969H0 | normalized activity (activation), % at 26.1 µM | AlphaScreen FBW7–phospho-cyclin E peptide binding, activator screen; in the data active means normalized activity above about 1.9%;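 further: purified mutant Fbw7 with reduced substrate affinity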
TEAD-YAP block: TEAD-YAP interaction inhibition; AID 1259422; HEK-TIYL cells, TEAD-Gal4/YAP UAS-luciferase luminescence; inhibition, % at 9.12 µM; hit rate 1.4% among 640,000; in the data active means inhibition above about 32%
GPR151 conf act: human GPR151 activation, confirmation screen. 6,700 tested, under 10 active. GPR151 PathHunter beta-arrestin cells, luminescence, 90 min; % of EA-reagent control over plate median. shares compounds with GPR151 activ. activation, % at 11.2 µM;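 active means mean percent activation across replicates above the confirmation screen cutoff of 4.91%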
GPR119 ag: counter-screen for GPR151 activators: effect on human GPR119; shares compounds with GPR151 activ; GPR119 PathHunter beta-arrestin cells, luminescence, 90 min; 0 = compound-well median, 100 = enzyme-acceptor control; activation, % at 11.2 µM; hit rate 0.3% among 6,700;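 active means mean percent activation in the counterscreen above 29.09%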;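 further: counterscreen on off-target GPR119 to flag nonselective hits from the GPR151 activator screen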
Each line names hits and unclear results; the compound was inactive in the other large screens (follow-up assays come after a bar, where shown). Sampled rows, rich in hits. Any-hit rate of the full collection: about 3.5%.

CCSc1ccccc1C(=O)NC(C)c1ccccc1 (stereo not drawn)	GPR151 activ 5.5 | GPR151 conf act inactive | GPR119 ag inactive
CC1(C)Cc2c(sc(NC(=O)c3ccccc3F)c2C(N)=O)C(C)(C)N1	GPR151 activ 6.3 | GPR151 conf act inactive | GPR119 ag inactive
O=C(CN1CCN(Cc2nc(-c3ccccc3)cs2)CC1)NCc1ccco1	none
O=C(N/N=C/c1cccc(O)c1)c1cnccn1	none
Cc1nc2c(C(=O)NCc3ccc(F)cc3)c[nH]n2c(=O)c1Cl	GPR151 activ 9.6 | GPR151 conf act inactive | GPR119 ag inactive
Cn1nnc2cc(NC(=O)Nc3ccccc3F)ccc21	none
CSc1ccc(S(=O)(=O)N2CCCCCC2)cc1	GPR151 activ 5.0 | GPR151 conf act inactive | GPR119 ag inactive
OCc1ccc(-c2cnn3c(NCc4ccc(F)cc4)ccnc23)cc1	none
COc1ccccc1Oc1ccc(N2C(=O)c3cccc([N+](=O)[O-])c3C2=O)cc1	GPR151 activ 8.4 | GPR151 conf act inactive | GPR119 ag inactive
COC(=O)c1cccc(C(=O)N2CCC(c3[nH]ncc3-c3ccccc3)CC2)c1	none
CC1(C)CC(NC(=O)COc2ccccc2)CC(C)(CNC(=O)COc2ccccc2)C1 (stereo not drawn)	GPR151 activ 5.4 | GPR151 conf act inactive | GPR119 ag inactive
COc1cccc2c1OCCCN(Cc1nc(Cc3ccccc3Cl)no1)C2	GPR151 activ 5.7 | GPR151 conf act inactive | GPR119 ag inactive
COc1ccc(CCNC(=O)c2csc(Nc3ccc(-n4ccnc4)cc3)n2)cc1	GPR151 activ 6.0, TEAD-YAP block 58 | GPR151 conf act inactive | GPR119 ag 30
CCN1CCN(S(=O)(=O)c2cc(C(=O)Nc3cccc(C)c3)ccc2F)CC1	GPR151 activ 6.1 | GPR151 conf act inactive | GPR119 ag inactive
NC(=O)CSc1nnc2n(Cc3ccccc3)c3ccccc3n12	GPR151 activ 6.1 | GPR151 conf act inactive | GPR119 ag inactive
O=C(c1ccc(Br)c(S(=O)(=O)N2CCCCC2)c1)N1CCCCC1	GPR151 activ 11 | GPR151 conf act inactive | GPR119 ag inactive
Cc1ccccc1NC(=O)C(=O)NCC(c1ccc2c(c1)OCO2)N1CCN(C)CC1 (stereo not drawn)	GPR151 activ 5.7 | GPR151 conf act inactive | GPR119 ag inactive
O=C(c1ccccc1)c1c(-c2ccccc2)oc(-c2ccc(Br)cc2)nc1=S	none
COc1ccccc1C(=O)Nc1ccnn1C1CCN(C2CCCCC2)CC1	GPR151 activ 5.1 | GPR151 conf act inactive | GPR119 ag inactive
CCOC(=O)C1CCN(c2c(NCCCc3ccccc3)c(=O)c2=O)CC1	GPR151 activ 9.9 | GPR151 conf act inactive | GPR119 ag inactive
COCCNc1ccnc2c(-c3cccc(Cl)c3)cnn12	none
CCOC(=O)C1CCCN(c2c(NCCCN3CCN(C)CC3)c(=O)c2=O)C1 (stereo not drawn)	none
CCNC(=O)C(C)Oc1ccc(Cl)cc1C (stereo not drawn)	GPR151 activ 5.5 | GPR151 conf act inactive | GPR119 ag inactive
CCC(=O)Nc1nc2c(OC)ccc(OC)c2s1	GPR151 activ 5.0 | GPR151 conf act inactive | GPR119 ag inactive
CCN(CC)CCCNC(=O)c1[nH]c(C)c(C(C)=O)c1C	none
COc1ccccc1-n1c(=S)sc2c(=O)n(-c3ccccc3)c(SCC(=O)NC3CCCCC3)nc21	GPR151 activ 6.0 | GPR151 conf act inactive | GPR119 ag inactive
COc1cccc(C2CC(c3cccs3)=NN2C(=O)CSc2nnc(CNC(=O)c3cccc(C)c3)n2C)c1OC (stereo not drawn)	none
Cc1nn(Cc2ccccc2)c(Cl)c1/C=N/Nc1ccc(S(N)(=O)=O)cc1[N+](=O)[O-]	GPR151 activ 5.2 | GPR151 conf act inactive | GPR119 ag inactive
COc1ccc(S(=O)(=O)N2CC(C(=O)O)Oc3ccccc32)cc1 (stereo not drawn)	none
C=CSc1sc(Cl)c(N2CCC3(CC2)OCCO3)c1[N+](=O)[O-]	GPR151 activ 5.2 | GPR151 conf act inactive | GPR119 ag inactive
CC(=O)Nc1ccc(-n2c(C)cc(C=C3C(=O)N(C)C(=O)N(C)C3=O)c2C)cc1	none
CCOc1ccc(S(=O)(=O)NC2CCCCC2)cc1	GPR151 activ 5.3 | GPR151 conf act inactive | GPR119 ag inactive
c1cnn(-c2ccnc(Nc3ccc(N4CCOCC4)cc3)c2)c1	none
Cc1cc(-c2ccc(S(=O)(=O)N3CCCCCC3)cc2)on1	none
Cc1c(-c2csc(/C(C#N)=C/c3cccs3)n2)c(=O)n(-c2ccccc2)n1C	none
Cc1ccc(Oc2cccc(NC(=O)c3cccc4ccccc34)c2)nn1	GPR151 activ 5.6 | GPR151 conf act inactive | GPR119 ag inactive
Cc1cc(CO)c(C)n1-c1ccc(F)c(Cl)c1	none
Cc1nnc(-c2ccccc2)c(=O)n1/N=C/c1ccc2c(c1)OCO2	GPR151 activ 8.1 | GPR151 conf act inactive | GPR119 ag inactive
O=C(NC1CC1)c1ccc(-c2nc(NC3CCN(Cc4ccccc4)CC3)c3ncn(Cc4ccc(C(F)(F)F)cc4)c3n2)cc1	none
COc1ccc(CCNc2cc(C)nc(NC3CCC(O)CC3)n2)cc1 (stereo not drawn)	GPR151 activ 6.8 | GPR151 conf act inactive | GPR119 ag inactive
CC[n+]1ccc(/C=C2\C=Cc3ccc(C)cc3N2C)cc1	none
CCOC(=O)c1cnc2c(OC)cccc2c1NCC1CCCN1CC (stereo not drawn)	none
COc1cc2nc(CN3CCCCC3)[nH]c(=O)c2cc1OC	none
CCOC(=O)c1c(N)sc2c1CCN(C)C2	none
Cc1cccc(CCNc2c(-c3ccccc3)c(=O)c2=O)c1	none
O=C(N/N=C/c1cccc(O)c1)c1cccnc1	GPR151 activ 5.8 | GPR151 conf act inactive | GPR119 ag inactive
COc1ccc(N2CCN(C(=O)C(c3ccccc3)c3ccccc3)CC2)nn1	GPR151 activ 5.7 | GPR151 conf act inactive | GPR119 ag inactive
CCCN(CCC)Cc1nc2ncccn2c1Br	none
CCn1c(C(=O)O)c(CNC2CCCCCC2)c2ccc(C)cc21	none
COC(=O)[C@H]1CN(C(=O)CCC2NC(=O)NC2=O)C[C@@H]1c1ccc(F)cc1 (stereo partly drawn)	none
CN(C)c1ccc(NC2=CC(=O)N(Cc3ccco3)C2=O)cc1	GPR151 activ 5.1 | GPR151 conf act inactive | GPR119 ag inactive
